According to PubChem BioAssay (NCI):
Compounds without any hit were thinned out: in the full panel of roughly 83,000, 20% have a hit.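 48-hour exposure, single concentration, 96-well plates; percent growth endpoint where 0 means no net growth. Active: below 10.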 Values without a mark were called inactive. The source made the active and inactive calls.

Assays:
Assay in all cases: NCI-60 one-dose screen, 48 h (100 = growth as untreated, 0 = no growth, -100 = all killed)
Details in all cases: 10 µM unless noted
NCI-H23 lung = test system: NCI-H23 lung
NCI-H322M lung = test system: NCI-H322M lung
HOP-62 NSCLC = test system: HOP-62 NSCLC
NCI-H460 lung = test system: NCI-H460 lung
HOP-92 NSCLC = test system: HOP-92 NSCLC
NCI-H522 lung = test system: NCI-H522 lung
A549/ATCC NSCLC = test system: A549/ATCC NSCLC
786-0 renal = test system: 786-0 renal
COLO 205 colon = test system: COLO 205 colon
DU-145 prostate = test system: DU-145 prostate
K-562 leukemia = test system: K-562 leukemia
MDA-MB-231 breast = test system: MDA-MB-231 breast
RXF 393 renal = test system: RXF 393 renal
SF-268 CNS = test system: SF-268 CNS
SF-295 CNS = test system: SF-295 CNS
SF-539 CNS = test system: SF-539 CNS
UACC-257 melanoma = test system: UACC-257 melanoma
M14 melanoma = test system: M14 melanoma
HCT-15 colon = test system: HCT-15 colon
MALME-3M melanoma = test system: MALME-3M melanoma

Structure (SMILES)	growth (NCI-H23 lung)	growth (NCI-H322M lung)	growth (HOP-62 NSCLC)	growth (NCI-H460 lung)	growth (HOP-92 NSCLC)	growth (NCI-H522 lung)	growth (A549/ATCC NSCLC)	growth (786-0 renal)	growth (COLO 205 colon)	growth (DU-145 prostate)	growth (K-562 leukemia)	growth (MDA-MB-231 breast)	growth (RXF 393 renal)	growth (SF-268 CNS)	growth (SF-295 CNS)	growth (SF-539 CNS)	growth (UACC-257 melanoma)	growth (M14 melanoma)	growth (HCT-15 colon)	growth (MALME-3M melanoma)
CCOc1ccc2nc(C)cc(Nc3ccc(Br)cc3)c2c1	95.8%	93.9%	109%	101%	105%	107%	95.2%	108%	95.9%	110%	87.6%	109%	110%	108%	110%	103%	103%	121%	82.2%	
O=C(O)c1cn(C2CC2)c2cc(N3CCN(C(=O)C[n+]4ccccc4)CC3)c(F)cc2c1=O	104%	105%	103%	106%	98.5%	93.4%	99.1%	98.5%	121%	102%		105%		95.3%	101%	95.1%	101%	106%	102%	99.5%
Cc1nn(-c2nc3ccccc3[nH]2)c2c1C(c1ccc(OCC(N)=O)cc1)CC(=O)N2 (stereo not drawn)	103%	105%	100%	103%	105%	100%	109%	104%	117%	107%		103%		96.4%	69.5%	100%	110%	80%	98%	88.2%
COc1ccc(-c2nocc2-c2cccs2)cc1	105%	102%	101%	102%	86.6%	98.5%	99.3%	103%	115%	107%		92.8%		101%	95.1%	101%	118%	111%	99.1%	106%
COc1ccc(-n2c(C(O)c3ccccc3)n[nH]c2=S)cc1 (stereo not drawn)	101%	102%	92.5%	108%	83.6%	89.7%	102%	99.1%	110%	113%	99.3%	92.2%		95.9%		101%	90.4%	90%	107%	94.9%
CCOc1c(Br)cc(C2C(C(=O)OC)=CN(C)C=C2C(=O)OC)cc1OC	98%	76.3%	84.6%	48.3%	39.2%	75.9%	85.9%	58.3%	-88.1% (active)	91.4%	8.68% (active)	49.4%	64.2%	68.1%	24%	94.2%			41%	
O=C(CCN1C(=O)c2ccccc2C1=O)Nc1ccc(Cl)cc1	66.4%	82.2%	54.8%	44.1%	64.3%	66.3%	79.2%	65.8%	118%	67.2%	60.7%	114%		73.6%	28.4%	86.5%	98.2%	92.7%	61.7%	
O=C(Nc1ccc(-c2nc3ccc(NC(=O)c4ccc(Cl)cc4)cc3[nH]2)cc1)c1ccc(Cl)cc1	56%	10.4%	29.2%	26.3%	41.2%	-65.6% (active)	4.64% (active)	-22.8% (active)	-74.3% (active)	44.1%	-1.36% (active)	-0.679% (active)	-49% (active)	43.7%	-68% (active)	-68.2% (active)	-15.8% (active)	2.14% (active)	32.1%	
Cc1ccc(S(=O)c2ccc([N+](=O)[O-])c3nonc23)cc1 (stereo not drawn)	102%	110%	112%	99.5%	109%	-60.1% (active)	101%	102%	-39.7% (active)	112%	38.9%		111%	105%	119%	106%	100%	104%	66.5%	81.2%
COc1cc2c(cc1OC)C(=O)C(CC1CCN(C(=O)Nc3ccc(C)cc3)CC1)C2 (stereo not drawn)	100%	95.7%	99.1%	97.3%	62.5%	87.8%	108%	101%	110%	104%		76.7%		96.8%	96.5%	92.8%	119%	97.5%	94.5%	91.1%
Cn1c(C(=O)c2cccc3ccccc23)nc2ccccc21	19.4%	-2.65% (active)	18.6%	3.61% (active)	34%	-4.82% (active)	3.42% (active)	5.77% (active)	12.9%	18.3%	7.22% (active)	29.1%	13.5%	2.01% (active)		-1.45% (active)	-7.56% (active)	-45.9% (active)	29.4%	
COc1cccc(C(=O)Cn2cc(/C=C(\C#N)S(=O)(=O)c3ccccc3)c3ccccc32)c1	90.4%	96.7%	83.1%	57.5%	68.8%	88%	93.1%	99.3%	90.7%	105%	79.2%	102%		93.7%	88.8%	90.5%	89.9%	86.5%	110%	108%
COc1ccccc1C(=O)/C=C/c1ccccc1	83.4%	86.1%	86.9%	66.4%	80.6%	81.8%	76.1%	101%	117%	32.1%	23.1%	97.6%		80%	89.9%	91.6%	92.6%	103%	53.3%	99.1%
O=C(Nc1ccc(-c2nc3cc4ccccc4cc3[nH]2)cc1)c1cccc(Br)c1	54.1%	41.3%	49.9%	6.74% (active)	72.6%	16.3%	27%	17.6%	34.6%	46.4%	26.7%	69.2%	29%	37%	-36.3% (active)	30.8%	42.3%	34.2%	22.3%	
COc1ccc(-c2cn[nH]c2-c2ccc(OC)c(O)c2)cc1	92.8%	98.6%	66.4%	76.6%	61.5%	45.6%	76%	92.5%	116%	96.9%		68.4%		77.9%	81.7%	76.9%	92.3%	64.2%	50%	98.6%
COc1ccc(C2NCCc3c2[nH]c2ccccc32)cc1CN1CCN(c2ccc(F)cc2)CC1 (stereo not drawn)	64.8%	78.5%	63.4%	5.7% (active)	-18.7% (active)	40.8%	63.7%	51%	47.6%	78.5%	17%	-32.5% (active)	-9.51% (active)	76.4%	-67.2% (active)	58.8%	-39.9% (active)	-30% (active)	8.26% (active)	
CCCCc1c(CCC)c(=N)c2ccccc2n1C	99.2%	85.3%	78%	67.7%	48.2%	100%	69.8%	73.8%	70.5%	79.9%	8.23% (active)	43.2%	90.9%	81.4%	9.89% (active)	74.1%	30.8%	55.3%	44.5%	
